In all, about 400,000 compounds went through this assay and about 2,100 (0.53%) were called active. Another 14% or so got no clear call; they are omitted. How the calls were made is not given here. The full list was thinned out, with actives kept by preference.

In ChEMBL document CHEMBL1201862, “PubChem BioAssay data set” (2004) one finds Potency data, which are given here for 65 compounds.

The target in this test is Ataxin-2 (Homo sapiens) (UniProt Q99700). The test can be described thus: qHTS for Inhibitors of ATXN expression. The format is functional. For orientation: Quantitative high-throughput screening tests each substance at several concentrations.
Ataxin-2 (Homo sapiens), sequence (Q99700 whole entry): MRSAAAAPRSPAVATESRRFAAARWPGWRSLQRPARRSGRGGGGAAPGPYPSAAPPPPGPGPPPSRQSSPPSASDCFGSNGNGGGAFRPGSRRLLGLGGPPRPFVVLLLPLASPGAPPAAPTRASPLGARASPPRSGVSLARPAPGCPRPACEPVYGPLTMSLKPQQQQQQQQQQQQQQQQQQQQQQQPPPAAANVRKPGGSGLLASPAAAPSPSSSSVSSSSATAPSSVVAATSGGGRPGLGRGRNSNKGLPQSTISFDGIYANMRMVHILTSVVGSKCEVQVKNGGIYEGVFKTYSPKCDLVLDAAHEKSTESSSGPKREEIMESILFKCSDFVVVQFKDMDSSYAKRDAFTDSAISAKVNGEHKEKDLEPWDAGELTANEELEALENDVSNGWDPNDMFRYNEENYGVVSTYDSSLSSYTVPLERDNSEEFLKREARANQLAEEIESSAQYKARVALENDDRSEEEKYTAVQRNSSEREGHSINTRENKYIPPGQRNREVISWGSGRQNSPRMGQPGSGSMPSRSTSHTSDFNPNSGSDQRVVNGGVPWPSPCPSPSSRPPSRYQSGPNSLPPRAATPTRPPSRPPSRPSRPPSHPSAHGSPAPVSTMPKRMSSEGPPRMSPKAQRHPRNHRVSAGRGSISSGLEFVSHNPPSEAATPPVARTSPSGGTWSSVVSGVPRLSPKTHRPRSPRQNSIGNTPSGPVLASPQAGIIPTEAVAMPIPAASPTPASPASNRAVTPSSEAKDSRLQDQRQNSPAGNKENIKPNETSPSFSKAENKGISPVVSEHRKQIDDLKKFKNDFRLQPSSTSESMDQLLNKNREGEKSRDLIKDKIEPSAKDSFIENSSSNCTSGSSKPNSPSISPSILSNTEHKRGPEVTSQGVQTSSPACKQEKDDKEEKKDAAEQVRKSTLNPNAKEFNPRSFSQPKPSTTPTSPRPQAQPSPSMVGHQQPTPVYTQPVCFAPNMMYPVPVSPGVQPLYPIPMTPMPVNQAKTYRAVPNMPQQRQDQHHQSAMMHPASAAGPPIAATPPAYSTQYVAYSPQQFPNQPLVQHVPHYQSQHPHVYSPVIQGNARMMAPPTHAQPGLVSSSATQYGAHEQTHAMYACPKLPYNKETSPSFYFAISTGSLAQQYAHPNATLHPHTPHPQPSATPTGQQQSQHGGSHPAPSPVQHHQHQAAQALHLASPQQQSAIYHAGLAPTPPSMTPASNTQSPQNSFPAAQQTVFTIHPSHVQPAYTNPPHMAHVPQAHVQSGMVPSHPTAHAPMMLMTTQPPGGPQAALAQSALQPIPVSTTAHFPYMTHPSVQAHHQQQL
Turning to `CCCS(=O)(=O)c1c(S(=O)(=O)CCC)c2cc(-c3ccncc3)ccn2c1C(=O)OC`, the Potency result was “inactive”.
For `COc1ccccc1[C@H]1C(c2cccc(C)c2)=NN(c2ccccc2)[C@@H]1CO`, the Potency entry was “inactive”.
In the case of `COc1ccc(-c2cc(Cl)cc3c(=O)c4ccccc4n(C)c23)cc1F`, the Potency result is “inactive”.
To `Nc1cc([N+](=O)[O-])ccc1Nc1ccc(O)cc1` belongs 44.7 µM (active).
As to `COCC(C)OC(=O)c1c(N)n(CC(C)C)c2nc3ccccc3nc12` (stereo not given), the Potency result is “inactive”.
For the compound `COc1cccc2[nH]c3c(O)ncnc3c12`, the Potency entry is “inactive”.
To `Cc1cc(C(=O)NNC(=O)c2ccc(C(F)(F)F)cc2)no1` belongs “inactive”.
For the compound `NC(Cc1ccc(F)cc1)c1csc(Nc2nccc(C(F)(F)F)n2)n1` (stereo not given), the Potency was 39.8 µM (active).
To `COc1ccc(Cl)cc1N(CC(=O)N(C)C)S(=O)(=O)c1ccc(C)c([N+](=O)[O-])c1` belongs “inactive”; to `O=c1c(O)c(-c2ccccc2)oc2ccccc12`, “inactive”.
For `O=c1c(Cl)c(Cl)cnn1Cc1ccc(F)cc1`, the Potency was 39.8 µM (active).
To `O=C(OCC1CCNCC1)c1ccc(F)cc1` belongs “inactive”.
As for `Cc1nn2c(nc(N3CCCCC3)c3ccccc32)c1C=O`, the Potency result is “inactive”.
For `COc1cc2c(cc1OC)CN(S(=O)(=O)c1ccccc1F)CC2`, the Potency result was “inactive”.
On to `CCO[C@H]1OC(C(=O)N2CCN(Cc3ccc4c(c3)OCO4)CC2)=C[C@@H](c2ccc(C(F)(F)F)cc2)[C@@H]1CCCO`, for which the Potency was 35.5 µM (active).
In the case of `O[C@H]1CN(CC2CCCCC2)[C@@H](c2ccc(Cl)cc2)C[C@@H]1n1cc(C2CC2)nn1` it was 20 µM (active); in that of `Cc1cc(OCCn2c(C3CC(=O)N(Cc4ccc(F)cc4)C3)nc3ccccc32)ccc1Cl` (stereo not given), 39.8 µM (active); in that of `Clc1ccc2c(N/N=C/c3cccc(Br)c3)ccnc2c1`, 25.1 µM (active).
`Cc1ccc(S(=O)(=O)N2CCCN(C(=O)c3ccc(-n4cccn4)cc3)CC2)cc1`: the Potency entry is “inactive”.
As to `COc1ccc(-c2cc(C(F)(F)F)c3c(N)c(C(=O)NCCSC)sc3n2)cc1`, the Potency entry was “inactive”.
Regarding `O=S(=O)(c1ccc(Cl)cc1)N(Cc1cccnc1)Cc1cc2ccccc2nc1O`, the Potency was 25.1 µM (active).
With `O=C(CSc1ccc(F)cc1)Nc1ccccc1Br`, the Potency result is “inactive”.
In the case of `COc1ccc(-n2nc(C#N)c(Cl)cc2=O)cc1` it was 39.8 µM (active); in that of `COc1ccc2c(c1)cc(C(=O)N/N=C/c1c(O)c(C(=O)O)cc3ccccc13)n2C`, “inactive”; in that of `CC(C)(C)c1ccc(/C=C2\Oc3c(ccc(O)c3CN3CCN(CCO)CC3)C2=O)cc1`, “inactive”.
For the compound `NS(=O)(=O)c1ccc(N2N=C(c3ccc(Br)cc3)CC2c2ccc(F)cc2)cc1` (stereo not given), the Potency entry was “inactive”.
On to `CC1=C(C(=O)N2CCCCCC2)CC(CC(=O)NCCCCc2ccccc2)C(=O)N1CCC1=CCCCC1` (stereo not given), for which the Potency is 17.8 µM (active).
`COc1cc(C2CC(c3c(C)cc(C)nc3O)=NN2c2ccccc2F)cc(OC)c1OC` (stereo not given): the Potency entry is “inactive”.
`COc1ccc(/C=C2\Oc3cc(OCC(=O)N4CCC[C@H]4C(=O)O)ccc3C2=O)c(OC)c1`: the Potency entry was “inactive”.
In the case of `CCOc1ccc(Cl)cc1S(=O)(=O)N1CCC(C(=O)NC2CC2)CC1`, the Potency entry is “inactive”.
On to `CCc1ccc(N(C(=O)c2snc(C(N)=O)c2N)C(C(=O)NC2CCCC2)c2ccncc2)cc1` (stereo not given), for which the Potency result is “inactive”.
With `O=C(Nc1cccc(Cl)c1)Nc1nnc(-c2ccncc2)s1`, the Potency is 12.6 µM (active).
Turning to `O=C(Oc1cccc(C(=S)N2CCCCC2)c1)c1ccccc1`, the Potency entry is “inactive”.
To `COc1cc([C@@H]2c3cc4c(cc3[C@@H](O)[C@H]3COC(=O)[C@H]23)OCO4)cc(OC)c1O[Si](C)(C)C(C)(C)C` belongs 39.8 µM (active); to `N#Cc1ccc(C(=O)CSc2nnc(-c3ccc(C(F)(F)F)cn3)s2)cc1`, “inactive”; to `Cc1ccc(-n2nc(C)c(NC(=O)CCl)c2C)cc1`, 39.8 µM (active).
To `COc1cc(CO)c(Br)cc1OCC(N)=O` belongs “inactive”; to `N#Cc1ccccc1CSc1nc2ccsc2c(=O)n1Cc1ccccn1`, “inactive”; to `C=CCn1nc([N+](=O)[O-])nc1Sc1cccc2cccnc12`, 39.8 µM (active).
Regarding `CC(=O)Nc1ccc(S(=O)(=O)NCCc2cn3nc(C)c(C)nc3n2)cc1`, the Potency result was “inactive”.
Take `Nc1c(C(=O)NCc2ccc(Cl)cc2)sc2nc3c(c(C(F)(F)F)c12)CCC3`: the Potency entry is “inactive”.
Turning to `CCOc1ccc(OCCOc2ccc(/C=C/C(=O)O)cc2OCC)cc1`, the Potency entry was “inactive”.
For the compound `CN(C)c1ccc(/C=C/c2cccc[n+]2[O-])cc1`, the Potency entry is “inactive”.
In the case of `COC(=O)c1scc(C)c1NC(=O)CSc1ccc(Cl)cc1`, the Potency result is “inactive”.
`CCCCCCCCN1C(=O)[C@H](CC(=O)N2CCN(C(=O)c3ccco3)CC2)C[C@@]2(C(=O)OCC)CCCC=C12`: the Potency was 14.1 µM (active).
To `CCn1c(=O)c(C(=O)Nc2ccc(C)cc2)c(O)c2ccccc21` belongs “inactive”; to `Nc1nc(CCl)nc(Nc2ccccc2)n1`, 28.2 µM (active); to `CC(C)CNC(=O)COC(=O)c1c2c(nc3ccccc13)/C(=C/c1cccs1)CC2`, “inactive”.
`COC(=O)c1ccc(N2C(c3cc(OC)cc(OC)c3)=Cc3ccc(-c4ccc(C(N)=O)cc4)cc3C2CC(=O)C2CC2)cc1` (stereo not given): the Potency entry was “inactive”.
In the case of `COc1ccc(-c2ccc(CN3C(CC(C)C)C(=O)N(Cc4cn(CC5CCCCC5)nn4)CCS3(=O)=O)cc2)cn1` (stereo not given) it was 10 µM (active).
As to `CCOC(=O)c1c(NC(=O)C(NCCN(C)C)c2ccccc2)sc2c1CCCC2` (stereo not given), the Potency was 39.8 µM (active).
For the compound `COc1ccccc1C(=O)N(Cc1cc2cc3c(cc2nc1N(C)C)OCO3)CC1CCCO1` (stereo not given), the Potency entry is “inactive”.
Turning to `O=C(O)c1ccc(Nc2nc(-c3ccccc3)c3ccccc3n2)cc1`, the Potency entry was “inactive”.
On to `O=C(CCCSc1nc(O)c2ccccc2n1)c1ccccc1`, for which the Potency entry is “inactive”.
As for `COC/C=C/C1=CC2=CC(=O)C(C)(OC(=O)c3cnc4ccccc4n3)C(=O)C2=CN1Cc1ccccc1` (stereo not given), the Potency is 12.6 µM (active).
Regarding `Cc1ccc(-n2nc3c(=O)n(CC(=O)NC4CCCCC4)nc(C)c3c2C)cc1`, the Potency entry is “inactive”.
For `CC1C(=O)C(C)C(c2cc(Cl)ccc2O)NC1c1cc(Cl)ccc1O` (stereo not given), the Potency was 39.8 µM (active).
In the case of `COc1ccc(C2=CC(c3cccc(OC)c3)n3nnnc3N2)cc1` (stereo not given) it was “inactive”; in that of `Cc1ccc(-c2csc(N3CCN(CCCn4c(-c5ccncc5)nc5ccccc54)CC3)n2)cc1`, 35.5 µM (active).
For the compound `Cc1nc2ccccc2c2c(N)c3ccccc3n12`, the Potency entry was “inactive”.
In the case of `Cn1c(C(=O)NCc2ccccn2)cc2c(=O)n3ccccc3nc21`, the Potency entry is “inactive”.
Regarding `CCCCCCCCN1C(=O)[C@H](CC(=O)NCc2ccc(OC)c(OC)c2)C[C@@]2(C(=O)OC)CCCCC=C12`, the Potency was 35.5 µM (active).
With `CCCNC(=O)c1nnsc1[S+]([O-])c1ccc(Cl)cc1` (stereo not given), the Potency is 6.7 µM (active).
With `CN1c2ccccc2C(C)(C)C12C=Nc1c(cc(N3CCOCC3)c3ccccc13)O2` (stereo not given), the Potency entry is “inactive”.
Regarding `CS(=O)(=O)c1ccc(Cl)c(NC(=O)CSc2n[nH]c(-c3cccs3)n2)c1`, the Potency result was “inactive”.
